# Only some compounds are listed: those with a hit (about 4% of all), similar ones and a draw of the others.
# D1 PAM = enhances dopamine response at the human D1 receptor | HEK293 TREx D1 cells, calcium flux, dopamine EC20 potentiation | potentiation, % at 10 µM | 0.036% of 360,000 active | AID 504651; in the data active means potentiation above about 30%; further: 0% is about no effect
# Target sequence (P21728 whole entry, looked up): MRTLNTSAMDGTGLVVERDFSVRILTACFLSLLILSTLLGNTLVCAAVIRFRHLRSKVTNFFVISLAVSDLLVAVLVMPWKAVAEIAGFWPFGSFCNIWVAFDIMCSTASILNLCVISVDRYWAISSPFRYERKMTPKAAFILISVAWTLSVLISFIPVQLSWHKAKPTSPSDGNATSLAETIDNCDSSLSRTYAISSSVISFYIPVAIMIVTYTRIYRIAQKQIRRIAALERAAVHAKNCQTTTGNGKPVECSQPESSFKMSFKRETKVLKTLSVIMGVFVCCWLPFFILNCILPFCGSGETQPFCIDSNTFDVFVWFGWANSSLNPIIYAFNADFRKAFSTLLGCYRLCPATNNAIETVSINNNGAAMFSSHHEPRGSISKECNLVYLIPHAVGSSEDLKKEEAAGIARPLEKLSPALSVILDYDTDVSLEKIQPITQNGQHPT
# TRHR enhancer = TRH receptor (human) allosteric enhancement; P34981; TRHR cells, fluo-8 calcium fluorescence, EC20 TRH enhancement; enhancement, % at 2 µM; 0.66% of 360,000 active; in the data active means enhancement above about 30%; further: 0% is about no effect
#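 TRHR-expressing cells loaded with fluo-8 calcium dye were read kinetically (ex 480/em 530) during compound addition, then stimulated with an EC20 of TRH (10 nM final). Enhancement of the Gq-mediated intracellular calcium response was scored.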
# D1 antag = blocks dopamine activation of the human D1 receptor. P21728. HEK293 TREx D1 cells, calcium flux, dopamine EC80; active compounds read low. activity change, negative = inhibition, % at 10 µM. 3.2% of 360,000 active. AID 504652; in the data active means activity change below about -30%; further: on the % scale 0 is the no-effect control and ±100 the full control effect
#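 Tetracycline-induced HEK293 Trex D1 cells, force-coupled to calcium, dye-loaded; compounds added and read 180 s, then EC80 dopamine added and calcium flux tracked kinetically another 180 s.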
# D1 agonist = agonists of human D1 dopamine receptor; P21728; HEK293 T-REx D1 cells, calcium flux, agonist mode; 1% of 360,000 active; activation, % at 2 µM; further: 0% is about no effect
#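 Agonism was scored from calcium flux recorded over 180 s (1 read/s) after pintool compound addition, following a 10-cycle baseline. Cells were inducible force-coupled HEK293 TREx D1, plated overnight at 30 C and loaded with no-wash calcium dye.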
# TRHR agonist = activates the human TRH receptor; P34981; 0.18% of 360,000 active; activation, % at 2 µM; AID 493084; TRHR cells, calcium flux fluo-8, FDSS agonist mode; further: 0% is about no effect
#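 Steps: seed TRHR cells overnight; add fluo-8 no-wash Ca dye, RT 30 min–1.5 h; record 10 s baseline; pin-transfer compounds; monitor fluorescence 1 cycle/s for the agonist window. Calcium increases flag candidate agonists.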
# Glioma ERSR ind = induces the endoplasmic reticulum stress response in human glioma cells; U87-MG GRP78 promoter luciferase reporter, 16 h; Potency, µM, for inactives: top-dose activation, hits mostly activators; 0.02% of 420,000 active; AID 602332; active means well fitted activation curve with a large enough effect; further: potency means the concentration at half of the fitted maximal effect; series mostly up to about 76 µM; % of control where 0% means no effect; nearly all actives have a fitted effect of over 35% in size
#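 Stably transfected U87-MG human glioma cells carrying a GRP78-based luminescent sensor were seeded at 1000 cells/well, pin-dosed with compounds and incubated 16 h. Luciferase reagent was then added, and end-point luminescence was read after 10 min at room temperature.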
# * = called active by the depositor; ? = inconclusive; / = no result given. Unless noted, no stated cut-off is given here; in the data, active means activation above about 30%; inactive means the rest.
SMILES,D1 PAM,TRHR enhancer,D1 antag,D1 agonist,TRHR agonist,Glioma ERSR ind
O=C1/C(=C/c2ccc(O)c(O)c2)SC(=S)N1Nc1ccccc1,-4,-3,9,48*,22,-1%
CCc1ccccc1NC(=O)C1CCCN(c2nn3c(=O)cc(C)nc3s2)C1 (configuration not stated),-5,0,4,4,0,-2%
COc1ccc(C(=O)CC(=O)c2ccc(OC)cc2)cc1,-5,-1,-28,1,1,1%
O=[N+]([O-])c1cc(S(=O)(=O)N2CCCC2)ccc1OCCOc1ccccc1,/,-6,-11,35*,1,-3%
COc1ccc(C(=O)NC(C)CCc2ccccc2)c(O)c1 (configuration not stated),-6,9,-48*,16,-1,?
CC(C)C(=O)NC(=S)Nc1ccc(S(=O)(=O)N2CCN(C)CC2)cc1,4,-2,-2,1,1,-4%
CC(=O)Nc1ccc(S(=O)(=O)N2CCN(CCc3ccccc3)CC2)cc1,-6,-3,-33*,4,0,-1%
COc1cccc(C(=O)N(C)CC2CCN(CCc3cccc(C(F)(F)F)c3)CC2)c1,5,4,-32*,-3,0,0%
Cc1c(NC(=O)COC(=O)c2c3c(nc4ccccc24)CCCC3)c(=O)n(-c2ccccc2)n1C,1,4,-5,0,0,-4%
CC(=O)Nc1ccc(NC(=O)c2nc(S(=O)(=O)Cc3ccccc3)ncc2Cl)cc1,-4,-6,13,5,1,-15%
O=C(O)c1cccc(S(=O)(=O)NCC2CCCO2)c1 (configuration not stated),6,-1,-3,0,0,-5%
O=C(O)CC/C(=C\c1ccc(N2CCOCC2)c([N+](=O)[O-])c1)c1nc2ccccc2s1,-14,-4,-77*,0,0,-6%
CN1CCN(c2ccc(NC(=O)COc3cccc4ccccc34)cc2)CC1,-20,4,-26,4,2,2%
CCOC(=O)N1CCN(C(=O)c2ccc3c(c2)N(Cc2ccccc2)CCS3)CC1,-4,-3,-34*,4,-1,-2%
Cc1ccc(OC(C)C(=O)Nc2ccncc2)cc1C (configuration not stated),-8,23,-32*,18,0,-3%
CCCc1cc(NCCCCO)n2c(nc3ccccc32)c1C#N,0,3,-36*,8,0,-4%
CC(=O)c1cccc(NC(=O)COC(=O)c2ccc(S(C)(=O)=O)c([N+](=O)[O-])c2)c1,0,-3,-34*,2,0,-12%
CC(C)[C@H](NC(=O)N1CCn2c1nc1ccccc12)C(=O)NCC1CCCO1 (some centres not stated),-1,-4,-4,2,0,-4%
O=C1/C(=C/c2ccc([N+](=O)[O-])cc2)Oc2cc(O)ccc21,-4,-3,-7,16,8,-1%
CCc1ccc(S(=O)(=O)NCCc2csc(-c3ccccc3)n2)s1,-12,-4,-25,17,1,0%
CCCCc1nnc(NC(=O)CC(=O)Nc2ccccc2C(=O)O)s1,-2,0,6,1,0,-7%
CCOC(=O)C1CCN(C(=O)Cn2nc(C)n3c(cc4sccc43)c2=O)CC1,-6,7,-42*,1,0,?
CCc1cc2c(N3CCCCC3)ncnc2s1,-1,4,-2,8,-1,-4%
Cc1c(C(C)C)c(=O)n(-c2ccc(S(=O)(=O)NC3CCCCC3)cc2)n1C,-4,-20,-52*,4,0,-5%
Cc1ccc(S(=O)(=O)N(CCc2ccccc2)CC(=O)Nc2ccccc2C)cc1,-5,14,1,16,1,-2%
SMILES,D1 PAM,TRHR enhancer,D1 antag,D1 agonist,TRHR agonist,Glioma ERSR ind
O=C(NCc1ccccc1)NC12CC3CC(CC(C3)C1)C2,-3,-7,-3,0,0,-1%
CCOc1ccc(N2C(=O)CC(Sc3nc(-c4cccs4)cc(C(F)(F)F)c3C#N)C2=O)cc1 (configuration not stated),4,5,2,1,1,-4%
c1ccc(Cc2c[nH]c3ccccc23)cc1,-1,5,-2,4,1,-7%
Nc1nc2c(s1)CC(c1ccccc1)CC2 (configuration not stated),-3,5,-30*,5,0,6%
Cc1ccc(C)c2[nH]c(=O)c(CN(CCN3CCCC3)C(=O)Nc3ccc(F)cc3)cc12,-8,2,-36*,2,-1,-5%
CCCCNc1nc2sc3c(c2c(=O)n1-c1cccc(Cl)c1)CCN(C)C3,-5,-2,-39*,3,1,-3%
O=C(NCCc1ccccc1)c1ccnc(/C=N/O)c1,-11,5,-34*,1,1,2%
CCOC(=O)/C(=N\Nc1ccccc1[N+](=O)[O-])c1csc(N)n1,-1,0,-8,0,0,-1%
O=C(Nc1nnc(SCc2ccccn2)s1)C1CC(=O)N(c2ccccc2)C1 (configuration not stated),-10,7,-78*,2,0,-3%
COc1ccc(CNn2c(-c3cccc(C)c3)nc3ccccc3c2=O)cc1OC,4,3,15,0,0,-1%
COc1ccccc1NC(=O)CN1C(=O)COc2ccc(S(=O)(=O)N3CCOCC3)cc21,-3,6,-5,3,1,-4%
Cc1cccc(NC(=O)c2cccc(C(=O)Nc3cccc(C)n3)c2)n1,-5,4,-15,2,0,-3%
CCOc1ccc(N2CC(C(=O)Nc3ccc(S(=O)(=O)N4CCCC4)cc3)CC2=O)cc1 (configuration not stated),-13,0,-7,7,0,0%
CN(C)c1ccc(CNC(=O)CN(C)S(=O)(=O)c2cccc3cccnc23)cc1,/,7,-66*,0,1,-4%
CC(C)CN1C2CCCC1CC(NC(=O)c1ccc([N+](=O)[O-])cc1)C2 (configuration not stated),-9,-2,-48*,1,1,-3%
CN(Cc1ccccc1)c1cc2c(c3c1ccn3C)C1CCC2O1 (configuration not stated),/,/,/,/,/,3%
CCCN(Cc1cccs1)C(=O)Nc1ccc(Br)cc1F,-1,5,-24,-1,-1,-5%
CC(C)(C)c1ccc(C(=O)N2CCN(C(=O)c3ccco3)CC2)cc1,-3,-3,-30*,5,1,-1%
Cn1cc(/C=C2\SC(=S)N(NC(=O)c3ccccc3Cl)C2=O)c2ccccc21,1,-2,8,18,12,-2%
O=C(CN1CCN(S(=O)(=O)c2ccccc2[N+](=O)[O-])CC1)Nc1ccc(N2CCOCC2)cc1,-13,7,-46*,9,0,-2%
COc1ccc(/C=C2\SC(N)=NC2=O)cc1,-1,4,6,6,0,-3%

# Screening results deposited in PubChem BioAssay by National Center for Advancing Translational Sciences (NCATS).
